Source: PubChem BioAssay AID434927 (Sanford-Burnham Center for Chemical Genomics, 2010)
Activity calls are given as the source filed them.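 How the source made its calls: active means inhibition above about 23% in any of six single-dose repeats (limit read from the data); inactive means the rest.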

These molecules were tested against Intestinal-type alkaline phosphatase (Homo sapiens) (UniProt P09923) (assay: suppression of intestinal alkaline phosphatase activity – biochemical, luminescence, single concentration, uHTS hits, confirmation (AID 434927;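 further: plate controls were DMSO wells with enzyme for no effect and wells lacking enzyme for full effect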)). Details: purified human IAP, CDP-Star luminescence, 30 min; at 8.3 µM; active compounds read high.
Sequence of Intestinal-type alkaline phosphatase (Homo sapiens) (P09923 whole entry, looked up): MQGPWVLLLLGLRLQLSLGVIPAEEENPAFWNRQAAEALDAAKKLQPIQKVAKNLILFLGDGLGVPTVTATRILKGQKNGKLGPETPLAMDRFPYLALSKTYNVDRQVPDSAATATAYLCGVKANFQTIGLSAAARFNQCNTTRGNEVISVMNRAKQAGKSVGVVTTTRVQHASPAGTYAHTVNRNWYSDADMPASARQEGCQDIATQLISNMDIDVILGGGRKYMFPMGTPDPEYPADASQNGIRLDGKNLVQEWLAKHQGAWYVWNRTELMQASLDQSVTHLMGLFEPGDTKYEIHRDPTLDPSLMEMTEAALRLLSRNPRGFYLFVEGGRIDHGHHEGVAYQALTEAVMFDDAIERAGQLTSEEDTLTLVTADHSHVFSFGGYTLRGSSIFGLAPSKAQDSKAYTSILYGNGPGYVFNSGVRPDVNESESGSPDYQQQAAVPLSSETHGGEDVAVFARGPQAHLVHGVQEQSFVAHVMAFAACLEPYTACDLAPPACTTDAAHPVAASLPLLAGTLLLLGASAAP

inhibition, inactive:
Cc1cc(C)c2nc(SCC(=O)NNC(=O)c3ccco3)c(C)cc2c1 -58.7%, CC1(C)C[C@@H](O)CC2(C1)C[C@]1(C)CC(O)[C@H]2C(C)(C)C1 (some centres undefined) -93.3%, CCOc1cc(/C=N/NC(=O)C(=O)N/N=C/c2ccc(O)c(OCC)c2)ccc1O -47.6%, CCCCCCCn1c(=N)n(CC(=O)c2ccco2)c2ccccc21 -49.6%, CCOc1ccc(NC(=O)CSc2nncn2C)cc1 -83.5%, Cc1c(C(=O)N/N=C/c2c(O)ccc3ccccc23)nnn1-c1nonc1N -86.1%, COc1cccc(/C=N/Nc2nc(-c3cccnc3)nc3ccccc23)c1 -0.0482%, O=C(CN1CCN(C(=O)N2CCCCC2)CC1)Nc1ccc(F)cc1 -97.3%, Cc1nc2c3ccccc3nc(NNC(=O)CCC(=O)NCCN3CCN(c4ccccc4)CC3)n2n1 -97.4%, Cc1cccc(SCc2noc(C(=O)NCC3CCCO3)c2C(=O)O)c1 (centres undefined) -213%, Cc1cccc(OCC(=O)NNC(=O)c2ccc3nc[nH]c3c2)c1 -117%, COc1ccccc1C1CN(c2ccccc2)N=C1c1cccs1 (centres undefined) -128%, Cc1ccc(S(=O)(=O)N(CC(=O)Nc2ccc(C)cc2C)C(=O)N2CCN(C)CC2)cc1 -55.4%, Cc1nc2c3ccccc3nc(NNC(=O)CCC(=O)N3CCCC(C)C3)n2n1 (centres undefined) -41.6%

inhibition, active:
CSCCC(NS(=O)(=O)c1ccc(C)cc1)C(=O)NNC(=O)c1csc(N2CCOCC2)n1 (centres undefined) 48.3%, CCc1ccc(/C=N/Nc2ncnc3nc[nH]c23)cc1 33.8%, CC(C)Oc1ccc(CCC(=O)NNC(=S)NCc2ccccc2)cc1 46.5%, O=C(N/N=C/c1c(F)cccc1Cl)c1cc(C2CC2)[nH]n1 37.7%, COc1cccc(/C=N\NC(=O)C2=NNC(=O)C2C)c1O (centres undefined) 34.8%
